# High-throughput results from PubChem BioAssay.
# USP28 inh: inhibitors of human USP28 deubiquitinase; Ubiquitin carboxyl-terminal hydrolase 28 (Homo sapiens), Q96RU2; inhibition, % at 25 µM; 47,000 compounds, 3% hits; purified USP28, Ub-rhodamine cleavage fluorescence, 30 min; AID 1645857, 2021
# USP17 block: inhibitors of human USP17 deubiquitinase | Ubiquitin carboxyl-terminal hydrolase 17-like protein 5 (Homo sapiens), A8MUK1 | purified USP17, Ub-rhodamine cleavage fluorescence, 3 h | inhibition, % at 50 µM | 47,000 compounds, 6.5% hits | AID 1645855, 2021
# USP30 block: inhibitors of human USP30 deubiquitinase | Ubiquitin carboxyl-terminal hydrolase 30 (Homo sapiens), Q70CQ3 | purified USP30, Ub-rhodamine cleavage fluorescence | inhibition, % at 25 µM | 47,000 compounds, 5.3% hits | AID 1645860, 2021
# * hit, by the source's call; i = inactive; · = no result given. A selection: hits, their analogues and other compounds. The true share with any hit is near 11%. No stated cut-off is given here; in the data, active means inhibition above about 30%; inactive means the rest.
SMILES,USP28 inh,USP17 block,USP30 block
COc1ccc(-c2cn3c(C(=O)N4CCN(C(=O)c5ccco5)CC4)csc3n2)cc1,-6,-23,-57
O=C(COC(=O)C(Cc1c[nH]c2ccccc12)NC(=O)c1ccccc1Cl)Nc1cc(F)ccc1F (centres undefined),22,32*,16
COc1cccc(-n2nnc(-c3nnc(-c4ccccc4C)o3)c2C)c1,2,-2,49*
Cc1ccccc1NC(=O)C1(N(Cc2ccco2)C(=O)Cc2cc3ccccc3[nH]2)CCCCC1,14,2,-1
Cc1cccc(C(=O)Nc2c(C)nc3ccccn3c2=O)c1,6,14,15
CNC(=O)[C@@]12CCC3(CCN(S(=O)(=O)c4ccc(OC)cc4)CC3)[C@@H]1CN(C)C2,14,8,22
CSc1nnc(-c2ccc(C(C)(C)C)cc2)n1Cc1ccccc1,6,14,33*
Cc1cc(OCCOCCN2CCN(C)CC2)cc(C)c1Cl,33*,0,5
O=c1c2ccccc2c(-c2nc(-c3cccnc3)no2)cn1-c1ccc(F)cc1,0,22,15
CCc1nccn1Cc1nc(-c2ccc(OC)c(OC)c2)no1,-6,1,-26
Cc1ccc(Cn2cc(-c3noc(-c4ccco4)n3)nn2)cc1,6,-1,-9
O=C(COC(=O)c1nn(-c2ccccc2)c(=O)c2ccccc12)c1ccc2c(c1)OCCO2,-11,-6,-12
COCCNC(=O)Cn1c(=O)n(Cc2ccccc2)c(=O)c2c3c(sc21)CCC3,17,29,59*
CN(C)c1ncc(-c2ccccc2F)c(C2CCCNC2)n1 (centres undefined),8,10,20
O=c1[nH]c(C2CCN(S(=O)(=O)c3ccc(S(=O)(=O)NC4CC4)cc3)CC2)nc2c1nnn2Cc1cccc(F)c1,11,11,-30
Cn1c(=O)c(Cl)nc2c(OCc3ccccc3)nc(N)nc21,12,6,14
Cc1ccc(NC(=O)C2CCCN(C(=O)c3cc(-c4cccnc4)n[nH]3)C2)cc1 (centres undefined),-1,2,2
O=S(=O)(c1cccc(F)c1)N1CCCCC1c1nnc(-c2cccnc2)o1 (centres undefined),13,5,14
Cc1noc(-c2ccccc2NC(=O)c2ccc(Cl)c(Cl)c2)n1,3,6,19
Cc1ccc(-c2ncc(C(=O)Nc3ccc(Cl)cc3)c(-c3ccncc3)n2)cc1,-130,-104,i
CN(C)c1ccc(NC(=O)CN2C(=O)[C@H]3CCCN3c3ncccc32)cc1,-17,14,-93
COc1ccc(C)cc1NC(=O)C(NS(=O)(=O)c1ccc2c(c1)CCN2C(C)=O)C(C)C (centres undefined),13,27,54*
N#Cc1cc2c(nc1SCC(=O)Nc1ccc(F)cc1)CCCC2=O,0,2,-26
COc1ccc(C)cc1N1C(=O)COc2c(OC)cccc2C1C(=O)NC1CCCC1 (centres undefined),15,12,24
CCOC(=O)c1cc2c(CSc3ccccc3)nn(C)c2s1,34*,28,36*
SMILES,USP28 inh,USP17 block,USP30 block
CC(C)(C)c1ccc(N(CC(N)=O)S(C)(=O)=O)cc1,3,11,34*
Cc1nc2nc(CN(C(=O)COc3ccccc3)c3ccccc3)nn2c(C)c1Cl,9,4,36*
Cc1ccc(-n2nc(C)c3c2NC(=O)[C@@H](NC(=O)c2ccccc2)[C@@H]3c2cccc(F)c2)cc1,21,3,-7
CCCc1nc2sc3c(SCC(=O)N(c4ccccc4)c4ccccc4)ncnc3c2c2c1COC(C)(C)C2,-3,5,-2
O=C(NCC1CCN(CCc2ccccc2)C1)Nc1ccccc1 (centres undefined),-4,-8,-9
COc1ccc(NS(=O)(=O)c2cc(NC(=O)c3ccccn3)ccc2N2CCCCC2)cc1,-17,-37,-39
Cc1ccc(CC(=O)Nc2cc(Cl)ccc2N2CCCC2)cc1C,9,-6,-26
Cc1cccc(NC(=O)N2CCC(c3nc4cccnc4n3C)C2)c1 (centres undefined),-7,·,-12
Cc1ccc(CNc2nc3nc(C)c(CCC(=O)N4CCC(C)CC4)c(=O)n3[nH]2)cc1,-8,-2,-1
COc1ccc(NC(=O)Cn2c(CSc3ccc(C)cc3)nc3ccccc32)cc1,25,54*,-112
Cc1ccccc1NC(=O)Cn1c(C)ncc(C(=O)NC2CC2)c1=O,2,2,9
COc1ccc2c(Sc3ccc(C)cc3)c(C(=O)N3CCCCC3)[nH]c2c1,0,1,-6
CCn1c(CNc2ccc(Cl)cc2)nnc1SCC(=O)Nc1ccccc1,64*,0,9
Cc1cn[nH]c1C1COCCN1C(=O)c1ccc2ncccc2c1 (centres undefined),-253,-180,i
O=C(CSc1n[nH]c2nc3ccccc3n12)Nc1ccc2[nH]c(=O)[nH]c2c1,-4,-3,-22
O=C(COC(=O)c1ccc2[nH]c3c(c2c1)CCCC3)Nc1ccccc1-c1ccccc1,-3,·,-53
C/C1=C\CCC(C)C(O)CC(O)C(C)C(O)CCC(C)C(O)CC2(O)OC(CC(OC(=O)CC(=O)O)CC(O)CC(O)CC(O)C(C)C(O)/C=C/C(C)C(C(C)CCCCCCCCN=C(N)N)OC1=O)CC(O)C2O (centres undefined),51*,2,-42
CC1Oc2ccccc2C(=O)N(Cc2ccc([N+](=O)[O-])cc2)C1=O (centres undefined),74*,3,28
Cc1nn(-c2ccccc2)c2c1c(C)c(CCC(=O)NCc1ccc3c(c1)OCO3)c(=O)n2C,11,8,6
O=C(CN1CCC(Nc2nc(C(F)(F)F)cc(=O)[nH]2)CC1)N1CCCc2ccccc21,-11,-9,-14
CC1(C(=O)NCc2ccccc2)Cn2c(cc3ccccc32)C(=O)N1Cc1ccccc1 (centres undefined),23,50*,0
CC(=O)c1cccc(NC(=O)c2ccc(S(=O)(=O)N(C)Cc3ccccc3)cc2)c1,0,44*,11
O=C(Nc1ccc2c(c1)OCCO2)c1cc(-c2ccccn2)nc2ccccc12,-11,2,-27
O=C(Nc1ccccc1)Nc1nccn(-c2ccc3c(c2)CCC3)c1=O,8,30*,39*
Cc1cccc(C)c1OCC(=O)N(C)Cc1cc(=O)[nH]c2ccccc12,3,14,12
SMILES,USP28 inh,USP17 block,USP30 block
O=C(c1ccc2nc[nH]c2c1)N1CCC2(CC1)Nc1cccnc1NC2=NC1CCCC1,-160,-196,i
O=C(O)CCSc1nnc(-c2ccc(O)cc2)n1Cc1ccccc1,-7,-3,-4
O=C(Nc1ccccc1F)c1cncc(NS(=O)(=O)c2ccccc2)c1,2,5,3
COc1cc(C2CC(=O)Oc3n[nH]c(-c4ccccc4)c32)cc(OC)c1OC (centres undefined),0,7,4
COc1ccc(-n2c3c(c(=O)[nH]c2=O)CN(CCc2ccccc2)CN3)cc1,-10,-3,-9
COc1ccc(C(=O)C2CC(=O)Nc3c2c(C)nn3-c2ccc(Br)cc2)cc1 (centres undefined),10,58*,23
Cc1ccc(NC(=O)c2c(C)sc3c(=O)n(C(C)C)cnc23)c(C)c1,0,-9,-51
O=C(CSc1ccc2nnc(-c3cccc(F)c3)n2n1)c1ccccc1,-11,30*,-22
CN1CCN(c2ccc(NS(=O)(=O)c3ccc(Cl)cc3)cc2)CC1,1,-6,15
